High-throughput results as filed in PubChem.
The list is not random: actives were taken first. Their share in the collection is about 12%.
WT yeast gro inh – growth inhibition of WT strain, primary screen, mitochondrial fusion inhibitor project, WT and mutant strains, chemical genetic | mitochondrial fusion phenotypic screen | inhibition, % at 10 µM | hit rate 2.1% among 190,000 | AID 1362, 2008; in the data active means inhibition above about 58%; tested in S. cerevisiae
KCC2 mod – KCC2 cotransporter modulators, thallium flux, primary screen, cell-based, HEK293 KCC2, FluoZin-2 fluorescence, MLSMR; KCC2 cells, thallium flux FluoZin-2 fluorescence; hit rate 2.2% among 190,000; Solute carrier family 12 member 5 (Homo sapiens), Q9H2X9; B-score of Tl+ flux slope (higher = more flux/activation; lower = inhibition) at 10 µM; AID 1456, 2008;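 active means thallium flux slope and its plate-corrected score both differing from the plate sample mean at a set confidence after two filtering rounds, in either direction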;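 further: slope of fluorescence scaled to starting intensity during 10 to 20 s after thallium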
ROMK mod – ROMK potassium channel modulators, primary screen, cell-based, thallium flux, MLSMR library. Tet-inducible ROMK, thallium flux fluorescence; actives lie on both sides. ATP-sensitive inward rectifier potassium channel 1 (Homo sapiens), P48048. AID 1918, 2009. B-score at 10 µM. hit rate 2% among 130,000;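 active means signal ratio slope over the read window, or its plate-corrected B-score, at least 3 SD from the plate mean, either direction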;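 further: B-score of the F/F0 ratio slope over 7 to 12 s after thallium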
Target sequence (P48048 whole entry, looked up): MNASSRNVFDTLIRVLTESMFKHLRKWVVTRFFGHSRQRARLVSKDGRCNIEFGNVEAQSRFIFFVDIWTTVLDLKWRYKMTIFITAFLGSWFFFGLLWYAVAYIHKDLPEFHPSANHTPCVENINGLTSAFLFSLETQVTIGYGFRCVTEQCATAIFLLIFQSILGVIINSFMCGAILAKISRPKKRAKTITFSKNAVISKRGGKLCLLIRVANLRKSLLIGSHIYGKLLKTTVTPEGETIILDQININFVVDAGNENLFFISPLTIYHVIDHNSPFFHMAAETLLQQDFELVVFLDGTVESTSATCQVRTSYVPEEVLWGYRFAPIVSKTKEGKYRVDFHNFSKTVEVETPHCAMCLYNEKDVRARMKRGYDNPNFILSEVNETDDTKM
Lmaj promast – Leishmania major promastigote growth inhibition, primary screen; Leishmania major promastigotes, resazurin fluorescence viability; inhibition, % at 10 µM; hit rate 9% among 200,000; AID 1063, 2008; in the data active means inhibition above about 50%;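 further: promastigotes grown with compound for 44 hours at 28 °C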
INS promoter inh – inhibitors of insulin promoter-driven GFP, primary screen, imaging, TRM-6 cells (human fetal islet line), eGFP reporter, cell count. reporter expression induced with tamoxifen. inhibition, % at 2 µM. hit rate 0.9% among 130,000. AID 1273, 2008;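 active means inhibition above the mean plus 3 SD, with well images judged a real hit on visual review, cut at about 60% in these data, passing the limit was not always enough; inconclusive means inhibition over the cutoff but images rejected on review; inactive means inhibition not above the cutoff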
Insulin prom up – insulin promoter activators in MIN6 cells, imaging, high-content screening, mouse beta cells; hit rate 0.3% among 190,000; MIN6 insulin promoter-GFP reporter; hits give high values; z-score at 5 µM;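 active means z-score above 3 at 5 µM with at least 500 cells counted in the well; inconclusive means wells under 500 cells, flagged as cytotoxic or low count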
An asterisk follows results filed as active; i = inactive; ? = inconclusive; / = not tested or not shown.

SMILES | WT yeast gro inh | KCC2 mod | ROMK mod | Lmaj promast | INS promoter inh | Insulin prom up
O=C(Nc1nc(-c2ccc(S(=O)(=O)N3CCOCC3)cc2)cs1)c1ccccc1 | 4 | 0.18 | / | 73* | 18 | -0.11
Cc1cc(F)ccc1NCc1cc2c(cc1[N+](=O)[O-])OCO2 | 5 | -1.1 | / | 13 | 30 | -0.6
Cc1c(Cl)cccc1NC(=S)N1CCCN(Cc2ccccc2F)C1 | 14 | 0.96 | -1.2 | 82* | -56 | -1.6
O=C(COc1ccc(Cl)cc1Cl)NCC(=O)N/N=C/c1c[nH]c2ccccc12 | -1 | -0.32 | -0.022 | 70* | -14 | 0.22
C/C(=N\NC(=O)c1nc2ccccn2c1C)c1ccco1 | 9 | 0.21 | -0.86 | 3 | / | -0.59
Cc1cc(C(=O)CSc2nnnn2C)c(C)n1-c1ccc2c(c1)OCCO2 | 17 | 0.81 | / | 14 | -18 | -0.29
COc1ccccc1NS(=O)(=O)c1cc(NC(=O)/C=C/c2cccs2)ccc1N1CCOCC1 | 4 | 0.016 | / | 99* | -15 | -0.5
COc1ccc(/C(O)=C2/C(=O)C(=O)N(CCN(C)C)C2c2ccc(OC)c(OC)c2)c(C)c1 (stereo not drawn) | -8 | / | / | -8 | / | /
O=C(Oc1cccc(NC(=O)c2cccs2)c1)c1cccc(S(=O)(=O)N2CCCC2)c1 | -30 | -0.12 | -2 | 62* | -8 | 0.49
Cc1nc2cc(-c3ccccc3)nn2c(C)c1CCC(=O)NC(C)c1ccc2c(c1)OCCO2 (stereo not drawn) | -7 | -2.5 | 0.3 | 95* | 0 | -0.54
COC(=O)c1ccc(CNCC(=O)Nc2ccc(C(=O)OC)cc2)cc1 | -2 | 0.3 | 0.44 | -4 | -27 | 0.86
O=C(NC(=S)N1CCN(c2ccc(Cl)cc2[N+](=O)[O-])CC1)c1ccco1 | -5 | 17* | / | -10 | 19 | /
Cc1c(C2OC(=O)C3(CCCCC3)C(=O)C2(C)C)c(=O)n(-c2ccccc2)n1C (stereo not drawn) | 6 | 0.51 | -0.13 | 1 | / | 1.3
CC(C)CC(=O)NC(=S)Nc1ccc(S(=O)(=O)NC(C)(C)C)cc1 | 8 | 1.3 | 0.042 | 62* | -15 | -0.06
CC(=O)Nc1ccc(O)cc1[N+](=O)[O-] | / | -0.25 | / | / | / | -0.12
COc1ccccc1NC(=O)c1cnc(Nc2ccccc2OC)c2ccccc12 | 16 | 0.77 | 0.12 | 95* | -56 | -0.7
CCCN(C(=O)c1cn(CC)c2nc(C)ccc2c1=O)c1c(N)n(Cc2ccccc2)c(=O)[nH]c1=O | 8 | 0.64 | -1.3 | 7 | -106 | -0.17
CC(=O)NCCn1c(SCc2ccccc2F)nc2ccccc2c1=O | -18 | -0.89 | -2.5 | 5 | / | -0.17
CCC(C(=O)Nc1cccc(C(F)(F)F)c1)c1ccccc1 (stereo not drawn) | 22 | / | / | 8 | -50 | 0.67
O=C(NCc1ccc2c(c1)OCO2)c1ccc(Cl)c(S(=O)(=O)N2CCOCC2)c1 | 1 | / | / | 4 | -27 | -0.98
CC1(C)Cc2nc(N)c(C(=O)NCCO)cc2CO1 | 6 | 0.71 | 0.0042 | -5 | 0 | 0.2
CCOC(=O)c1ccc(NC(=O)CN(Cc2ccc(Cl)cc2)S(C)(=O)=O)cc1 | 8 | / | 0.4 | 100* | 17 | -0.03
C/C(=N/N1CCN(c2ccccc2)CC1)c1cccc([N+](=O)[O-])c1 | 2 | / | / | -3 | / | -0.51
OCCNCCCOc1cc(Cl)ccc1Cl | -1 | 1 | / | 10 | 36 | 0.21
O=C(c1cccnc1)C1CCCN(Cc2nc(Cc3ccccc3)no2)C1 (stereo not drawn) | 6 | 0.16 | / | 16 | / | -0.7
SMILES | WT yeast gro inh | KCC2 mod | ROMK mod | Lmaj promast | INS promoter inh | Insulin prom up
O=C(/C=C/c1ccc(Cl)cc1)N(c1ccccn1)C1CCCCC1 | 36 | -1 | -1.7 | 83* | -11 | 0.66
COc1ccc(O)c(/C=N/NC(=S)Nc2cccnc2)c1 | 8 | 0.4 | 0.29 | 94* | / | 0.1
O=C(O)c1sccc1OCc1ccccc1 | -18 | 1 | 0 | -6 | / | 0.31
Cc1cc(C)cc(C(=O)N2CCN=C2c2ccccc2)c1 | 0 | 0.54 | 0.19 | -4 | -19 | 0.02
CCN(C(=O)c1c(N)cnn1C)c1ccccc1 | 0 | -0.68 | -0.0065 | -7 | -52 | -0.84
CCN=c1sc2ccccc2n1CC(O)COc1ccccc1 (stereo not drawn) | 12 | -0.038 | -0.24 | 100* | 3 | -0.1
CCCc1c(NC(=O)Nc2ccc(F)cc2)cnn1-c1ccc(Cl)cc1 | / | -1.5 | / | / | / | -0.83
COc1cccc(/C=N/NC(=O)c2nc(-c3ccccc3)cc(-c3ccccc3)n2)c1O | -7 | 0.067 | -1.1 | 100* | 11 | -0.35
O=C1N(Cc2ccccc2F)c2ccccc2C12OCCCO2 | -9 | 0.017 | / | 1 | -51 | 0.66
O=C(O)c1nc(-c2ccccc2)n(-c2ccccc2)n1 | 4 | -0.034 | 0.43 | -5 | -38 | 0.76
CCCOC(=O)C1[C@H]2C(=O)N(CCCOC)C[C@]23C=C[C@H]1O3 (stereo partly drawn) | 2 | 1.2 | / | -5 | -31 | -0.31
CCOc1ccc(CCNC(=O)CCc2nc3ccccc3[nH]2)cc1OCC | 3 | -0.054 | -0.52 | 13 | 0 | 1.2
COC(=O)c1cc(F)c(-n2cncn2)c(F)c1 | -14 | / | / | -7 | -25 | /
O=C1C(NS(=O)(=O)c2cccs2)=C(N2CCN(c3cccc(C(F)(F)F)c3)CC2)C(=O)c2ccccc21 | 29 | 0.0042 | 0.065 | 62* | -28 | -0.89
COCC(C)n1c(SCC(=O)c2cc(C)n(C)c2C)nc2ccccc2c1=O (stereo not drawn) | -19 | -1.6 | 0.35 | 84* | / | -0.31
OCCNCc1cc(Br)ccc1OCc1ccc(Cl)cc1Cl | 58* | 0.0062 | / | 101* | / | -1.5
OCCNCCCCOc1cccc(Br)c1 | -8 | 0.02 | 0.047 | 89* | 7 | 1.4
NC(=O)NOCc1ccc(F)cc1Cl | -9 | 0.66 | / | -5 | / | 0.62
COc1ccc(CN(C)C2c3ccccc3-c3ccccc32)cc1 | 69* | 0.61 | -0.29 | 6 | 21 | 0.12
CCCCCCc1cc2cc(-c3nnc(-c4ccccc4O)o3)c(=O)oc2cc1O | 0 | i | / | 2 | -270 | 7.5*
Cc1ccc(C(=O)NNC(=S)NC(=O)c2ccc(Cl)cc2Cl)cc1 | 46 | 59* | 5.8* | 9 | 7 | 0.01
CC(=O)Nc1ccc(N2CCCC(C)C2)c([N+](=O)[O-])c1 (stereo not drawn) | 21 | -0.99 | 1.4 | 11 | / | 0.63
COc1cc(CN2CCN(Cc3ccc(C)cc3)C(CCO)C2)ccc1O (stereo not drawn) | 6 | 0.38 | -0.36 | 5 | 78* | /
Cc1noc(C)c1COC(=O)c1cc(F)c(F)cc1Cl | 31 | -0.98 | / | -11 | -6 | -0.5
CCOc1ccc(OCCOc2cccc(C(F)(F)F)c2)cc1 | 6 | / | / | -2 | / | 0.2
SMILES | WT yeast gro inh | KCC2 mod | ROMK mod | Lmaj promast | INS promoter inh | Insulin prom up
Cc1cccc(NC(=S)NC2CC3CCCC(C2)N3Cc2ccccc2)c1C (stereo not drawn) | -3 | 0.31 | -1.7 | 87* | / | -0.29
CC(C)C(C)(C#N)NC(=O)CSc1ncnc2sc(-c3ccccc3)cc12 (stereo not drawn) | 9 | -3.6* | 0.47 | 4 | 22 | -0.59
Cc1csc(NC(=O)c2nc3nc(C)cc(C)n3n2)n1 | -8 | -1.4 | / | 77* | 21 | 1.3
COc1cccc2[nH]c3c(N4CCCC(C)C4)ncnc3c12 (stereo not drawn) | 16 | / | -0.91 | 99* | -14 | -0.66
COC(=O)c1cc2ccccc2c(-c2c(OC)c(C(=O)OC)cc3ccccc23)c1OC | 72* | 0.18 | / | 45 | -34 | /
COc1ccc2cc3cc(C(=O)NC(C)C)oc3nc2c1 | -2 | -0.5 | -0.0035 | 89* | 6 | 0.52
CCC(C)NCC(O)(c1ccc(Cl)cc1)c1ccc(Cl)cc1 (stereo not drawn) | 17 | / | -0.34 | 24 | -37 | -1.5
